This is a sample that favours compounds with a hit; in the whole collection about 28% have one here.
CYP2C9 inhib = inhibitors of human CYP2C9. P11712. CYP2C9 Supersomes, luciferin-H conversion, luminescence. inhibition, % at 5 µM. actives 20% (n = 96,000);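 active = blocking of liver enzyme CYP2C9 beyond about 50% at 5 µM, limit read from the data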
DAT uptake mod = modulates human dopamine transporter uptake under cocaine; LLC-PK1 hDAT cells, [14C]-dopamine uptake with cocaine IC80; actives deviate in either direction; AID 449768; actives 1.3% (n = 110,000); B-score at 10 µM;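 active = Z score or B-score, a plate-position-corrected score, falls beyond the plate's 99.7% confidence bounds, in either direction; inactive = both scores lie inside the 99.7% bounds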;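 note: scored against the spread of the other compound wells on the same plate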
CYP2C19 inhib = inhibitors of human CYP2C19 | inhibition, % at 5 µM | actives 21% (n = 96,000) | CYP2C19 Supersomes, luciferin-H EGE luminescence, 30 min | P33261 | AID 778;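 active = CYP2C19 inhibition above a set limit at 5 µM in the primary screen, cut at about 50% in these data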;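 note: plate controls were negative control wells for no effect and 2.5 mM tranylcypromine positive control for full effect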
Target sequence (P33261 whole entry, looked up): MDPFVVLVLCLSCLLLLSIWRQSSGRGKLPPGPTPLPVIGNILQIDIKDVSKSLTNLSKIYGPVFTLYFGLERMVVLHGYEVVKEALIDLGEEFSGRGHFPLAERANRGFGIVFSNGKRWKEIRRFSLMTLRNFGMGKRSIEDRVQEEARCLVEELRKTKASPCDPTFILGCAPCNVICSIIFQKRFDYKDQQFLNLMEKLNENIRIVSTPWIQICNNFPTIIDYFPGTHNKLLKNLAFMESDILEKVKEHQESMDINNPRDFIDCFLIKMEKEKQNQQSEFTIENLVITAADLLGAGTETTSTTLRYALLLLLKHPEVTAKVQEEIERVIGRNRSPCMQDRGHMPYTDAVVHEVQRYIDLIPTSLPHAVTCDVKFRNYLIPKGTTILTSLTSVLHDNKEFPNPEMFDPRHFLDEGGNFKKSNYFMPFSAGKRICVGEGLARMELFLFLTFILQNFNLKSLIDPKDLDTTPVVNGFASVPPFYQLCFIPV
CYP2C9 act = activators of human CYP2C9; recombinant CYP2C9, luciferin-H conversion, luminescence; active compounds read high; factor 1 = untreated enzyme, 0 = blocked; activation factor at 5 µM; actives 1.4% (n = 96,000);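 active = activation factor of 2 or more for CYP2C9 at a 5 µM dose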;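 note: 0 = sulfaphenazole-blocked wells and 1 = vehicle-only wells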
D1 mod = D1 dopamine receptor (human) allosteric modulation | B-score at 10 µM | P21728 | actives 5.9% (n = 58,000) | HEK293 D1, CRE-luciferase, dopamine EC30 potentiation; actives deviate in either direction;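 active = luminescence count or its row- and column-corrected plate score outside the 99.7% band of the plate's sample wells, on either side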
CYP2C19 activ = increases human CYP2C19 enzyme activity; P33261; recombinant CYP2C19, luciferin-H EGE luminescence; active compounds read high; 0 = fully inhibited enzyme, 1 = untreated enzyme; activation factor at 5 µM; 96,000 tested, under 10 active; AID 1025;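 active = activation factor of at least 2 at 5 µM in the primary screen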;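 note: 0 = wells with 2.5 mM tranylcypromine and 1 = vehicle-only wells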
Starred values were filed as active, the others as inactive.

Screening N/C(=N\OS(=O)(=O)c1cc(Cl)ccc1Cl)c1ccncc1 returned CYP2C9 inhib 48, DAT uptake mod 0.12, CYP2C19 inhib 38, CYP2C9 act 0.5 and CYP2C19 activ 0.6.
`CCCC(c1nnnn1Cc1ccccc1)N1CCN(c2ccccc2OC)CC1` (stereo not given) gave CYP2C9 inhib 49, DAT uptake mod -0.85, CYP2C19 inhib 57*, CYP2C9 act 0.5, D1 mod -0.0096 and CYP2C19 activ 0.4.
O=C(COC(=O)c1cc[n+]([O-])cc1)NCC12CC3CC(CC(C3)C1)C2 was read as CYP2C9 inhib -12, DAT uptake mod -0.85, CYP2C19 inhib -4, CYP2C9 act 1.1 and CYP2C19 activ 1.
`CCOc1ccc(-c2nnc(-c3ccncc3)o2)cc1` gave CYP2C9 inhib 44, DAT uptake mod 0.41, CYP2C19 inhib 99*, CYP2C9 act 0.6, D1 mod -0.99 and CYP2C19 activ 0.
Screening COc1ccc(C(=O)OCC(=O)Nc2cc(C)on2)cc1S(=O)(=O)N1CCOCC1 returned CYP2C9 inhib 0, DAT uptake mod 0.18, CYP2C19 inhib -9, CYP2C9 act 1 and CYP2C19 activ 1.1.
Screening Cc1nc(C2CC(=O)OC23CCCCC3)cs1 (stereo not given) returned CYP2C9 inhib 18, DAT uptake mod 0.36, CYP2C19 inhib 78*, CYP2C9 act 0.8, D1 mod 0.18 and CYP2C19 activ 0.2.
Screening O=C(N1CCN=C1SCc1cccnc1)C12CC3CC(CC(C3)C1)C2 returned CYP2C9 inhib 9, DAT uptake mod -0.024, CYP2C19 inhib 83*, CYP2C9 act 0.9, D1 mod 0.053 and CYP2C19 activ 0.2.
`Cc1ccc(CNn2cnnc2SCC(=O)NC(C)(C)C)cc1` gave CYP2C9 inhib 8, DAT uptake mod 2.2*, CYP2C19 inhib 14, CYP2C9 act 0.9, D1 mod -0.021 and CYP2C19 activ 0.9.
Screening CCOC(=O)CSc1nnc(CSc2nc3sc4c(c3c(=O)[nH]2)CCCC4)n1-c1ccccc1 returned CYP2C9 inhib 70*, DAT uptake mod 1.9*, CYP2C19 inhib 74*, CYP2C9 act 0.3 and CYP2C19 activ 0.3.
`COc1cccc2[nH]c3c(N4CCN(Cc5ccc6c(c5)OCO6)CC4)ncnc3c12` gave CYP2C9 inhib 85*, CYP2C19 inhib 94*, CYP2C9 act 0.2, D1 mod 0.43 and CYP2C19 activ 0.1.
O=S(=O)(c1cccc(-c2nc3ccccc3s2)c1)N1CCCC1 was read as CYP2C9 inhib 79*, DAT uptake mod -0.26, CYP2C19 inhib 34, CYP2C9 act 0.2, D1 mod 2.9 and CYP2C19 activ 0.7.
`CC1(C)NC(=O)N(CCOc2cccc(Cl)c2Cl)C1=O` gave CYP2C9 inhib 32, DAT uptake mod 1.3, CYP2C19 inhib 87*, CYP2C9 act 0.7, D1 mod -0.059 and CYP2C19 activ 0.1.
For Cc1ccc(C(=O)Nc2nc(=O)n(C)s2)cc1 the results were CYP2C9 inhib 12, DAT uptake mod 0.43, CYP2C19 inhib 4, CYP2C9 act 0.9 and CYP2C19 activ 1.
`O=C(c1ccco1)N(CCCN1CCOCC1)c1nc(-c2ccc(Cl)cc2)cs1` gave CYP2C9 inhib 92*, DAT uptake mod 0.033, CYP2C19 inhib 87*, CYP2C9 act 0.1, D1 mod 0.14 and CYP2C19 activ 0.1.
COc1ccc(C2C3=C(CCCC3=O)Nc3nc4ccccc4n32)cc1OC (stereo not given) was read as D1 mod 1.6.
For O=C(Nc1ccc(C#Cc2ccccc2)cc1)C1CC1 the results were CYP2C9 inhib -131, DAT uptake mod -0.5, CYP2C19 inhib -11, CYP2C9 act 2.3* and CYP2C19 activ 1.1.
`CCc1ncc(C)nc1CC` gave DAT uptake mod -0.86.
Screening Cc1ccccc1-n1c(C)nc2ccccc21 returned CYP2C9 inhib 54*, CYP2C19 inhib 82*, CYP2C9 act 0.5, D1 mod 0.33 and CYP2C19 activ 0.2.
COc1ccc(-c2nc3n(n2)C(c2ccncc2)C(C(N)=O)=C(C)N3)cc1 (stereo not given) was read as CYP2C9 inhib 19, CYP2C19 inhib 18, CYP2C9 act 0.8, D1 mod -0.09 and CYP2C19 activ 0.8.
For O=C(c1ccccc1)c1cccc(NC(=O)C2CC2)c1 the results were CYP2C9 inhib 4, DAT uptake mod 1.5, CYP2C19 inhib 62*, CYP2C9 act 1 and CYP2C19 activ 0.4.
For Cc1ccc(NC(=O)CCn2c(=O)oc3ccccc32)cc1 the results were CYP2C9 inhib 9, DAT uptake mod 1, CYP2C19 inhib 25, CYP2C9 act 0.9, D1 mod -1.2 and CYP2C19 activ 0.8.
`COC(=O)CSCC(=O)Nc1cc2c(cc1C(C)=O)OCO2` gave CYP2C9 inhib 2, DAT uptake mod 0.51, CYP2C19 inhib 11, CYP2C9 act 1 and CYP2C19 activ 0.9.
`C[C@@H](C(=O)NCCc1c[nH]c2ccccc12)[C@@H]1C[C@@]1(C)[C@@H](NC(=O)OCc1ccccc1)c1ccccc1` gave DAT uptake mod 1.1.
For O=C(CSCc1ccc(F)cc1)Nc1ccccc1 the results were CYP2C9 inhib -56, DAT uptake mod 0.92, CYP2C19 inhib 94*, CYP2C9 act 1.6 and CYP2C19 activ 0.1.
Screening O=C(COC(=O)C1COc2ccccc2O1)NC(=O)Nc1ccc2c(c1)OCCO2 (stereo not given) returned CYP2C9 inhib 67*, DAT uptake mod -0.63, CYP2C19 inhib 30, CYP2C9 act 0.3, D1 mod 0.56 and CYP2C19 activ 0.7.
Screening Nc1ncnc2c1ncn2[C@H]1C[C@H](O)[C@@H](CO)O1 returned DAT uptake mod -0.35.
COc1ccc(CC(=O)Nc2cc(C)ccn2)cc1 was read as CYP2C9 inhib 35, DAT uptake mod -0.68, CYP2C19 inhib 85*, CYP2C9 act 0.7, D1 mod 0.75 and CYP2C19 activ 0.2.
Screening O=c1c2ccc(Cl)cc2[nH]c(=S)n1Cc1cccnc1 returned CYP2C9 inhib 44, CYP2C19 inhib 56*, CYP2C9 act 0.6 and CYP2C19 activ 0.4.
O=C1OCCC1Sc1nnc(-c2ccc(O)cc2)o1 (stereo not given) was read as CYP2C9 inhib -18, DAT uptake mod 0.41, CYP2C19 inhib 42, CYP2C9 act 1.2 and CYP2C19 activ 0.6.
Screening CCn1c(=O)cc(N2CCC3(CC2)OCCO3)[nH]c1=O returned CYP2C9 inhib -8, DAT uptake mod -0.86, CYP2C19 inhib -9, CYP2C9 act 1.1, D1 mod 0.48 and CYP2C19 activ 1.1.
